Screening data from PubChem BioAssay.
Fluor 339 460: intrinsic fluorescence of library compounds, ex339/em460 – biochemical, MLSMR library, data from DPM-DC assay, artefact control, profiling panel. 65,000 tested, 5.5% active. fluorescence fold increase at 10 µM. AID 709. compound autofluorescence, ex339/em460 nm, NADH buffer; active compounds read high; 1 = no-compound wells, NADH background;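 active = at 10 µM, mean starting fluorescence two-fold or more over control wells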;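 also: signal is the first read of a kinetic run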
Spn MK inh: blocks S. pneumoniae mevalonate kinase | inhibition, % at 10 µM | 65,000 tested, 0.48% active | purified MK, PK/LDH-coupled NADH absorbance 340 nm;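 active = ranked among the strongest by inhibition in the single 10 µM screen, a fixed top-ranked set picked for dose follow-up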
NADH coupling: blocks coupling enzymes of NAD/NADH assays | 65,000 tested, 0.02% active | AID 774 | coupled PK/LDH NADH assays, four targets | IC50, µM (doses to about 10 µM), without a hit: at the highest dose inhibition;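 active = single-dose screening hits from any of four coupled enzyme assays that gave an IC50 when retested across doses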;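 also: the DPM-DC format reads NADH fluorescence rather than 340 nm absorbance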
Spn PMK inh: S. pneumoniae PMK inhibition; purified PMK, PK/LDH-coupled NADH absorbance 340 nm; inhibition, % at 10 µM; 65,000 tested, 0.49% active; AID 539;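 active = top-ranked compounds by inhibition in the single 10 µM screen, taking a fixed number of the strongest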;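 also: 0% = full reaction with DMSO carrier and 100% = background rate without enzyme reaction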
Abs 340nm: compound absorbs light at 340 nm. 65,000 tested, under 10 active. fold change at 10 µM. compound absorbance at 340 nm, fold over control. AID 708;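 active = at 10 µM dose, initial 340 nm absorbance at least 2 fold that of control wells; inactive = change under 2 fold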;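 also: initial absorbance extrapolated from kinetic A340 decline of NADH oxidation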
DPM-DC inhibit: blocks S. pneumoniae diphosphomevalonate decarboxylase; calls only at 10 µM; 65,000 tested, 0.49% active; purified DPM-DC, PK/LDH coupled NADH fluorescence;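 active = the 320 compounds with the highest percent inhibition in the single-dose primary screen, excluding strongly autofluorescent ones, cut at about 32% in these data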;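 also: kinetic rate of NADH fluorescence loss reporting ADP formed by the decarboxylase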
An asterisk follows results filed as active; i = inactive; · = no result shown; + = active, no number. Most compounds without a hit are left out; they make up all but 6.8% or so of the library.

SMILES | Fluor 339 460 | Spn MK inh | NADH coupling | Spn PMK inh | Abs 340nm | DPM-DC inhibit
CCCCn1c(O)c(C=NCCCN(C)C)c(=O)[nH]c1=O | 1.1 | 0.0 | 3.0% | 9.0 | 1.01 | i
CC1CN(S(=O)(=O)c2ccc(C(=O)Nc3nnc(-c4ccc5c(c4)CCCC5)o3)cc2)CC(C)O1 (centres undefined) | 2.14* | 0.0 | 0.0% | 0.0 | 1.11 | ·
CCOC(=O)c1sc(NC(=O)c2ccc(CC)s2)nc1C | 3.29* | 0.0 | 2.0% | 3.0 | 1.09 | ·
COC(=O)c1[nH]c2ccc(Cl)cc2c1NC(=O)CCN1CCOCC1 | 2.06* | 11.0 | 19.0% | 13.0 | 1.01 | +
CCCCCCn1c(CN2CCN(C(=O)c3ccco3)CC2)nc2c1c(=O)n(C)c(=O)n2C | 1.1 | 6.0 | 3.0% | 0.0 | 1.03 | i
C=CCOC(=O)COc1ccc2c(C)c(C)c(=O)oc2c1 | 2.15* | 6.0 | 7.0% | 8.0 | 1.06 | ·
CCCCC(CC)CNC(=O)CCS(=O)(=O)c1cccc2nonc12 (centres undefined) | 1.14 | 5.0 | 2.0% | 0.0 | 1.08 | i
Cc1ccc2cc(CN(CCO)Cc3nnnn3Cc3ccc(F)cc3)c(=O)[nH]c2c1 | 1.07 | 1.0 | 6.0% | 14.0 | 1.02 | i
CCOc1ccc(C2C=C(c3ccccc3)Nc3ncnn32)cc1 (centres undefined) | 2.36* | 10.0 | 9.0% | 8.0 | 1.06 | ·
CN=C1CC(C)(C)CC(=O)/C1=C(/O)CCC(=O)NC | 1.02 | 0.0 | 2.0% | 17.0 | 0.98 | i
Cc1cc(NC(=O)c2cc(-c3cccs3)nc3ccccc23)no1 | 2.05* | 5.0 | 5.0% | 4.0 | 1.11 | ·
O=C(c1c[nH]c2ccc(S(=O)(=O)N3CCOCC3)cc2c1=O)N1CCCC1 | 4.19* | 4.0 | 3.0% | 1.0 | 1.09 | ·
CCC1CCc2c(sc(NC(=O)c3ccoc3C)c2C(N)=O)C1 (centres undefined) | 2.08* | 0.0 | 0.0% | 0.0 | 1.09 | ·
Cc1cc(C)nc(SCc2nnc(SCC(=O)N3CCOCC3)o2)n1 | 1.06 | 0.0 | 2.0% | 7.0 | 1.02 | i
COc1ccc(-c2ccc(-c3noc(-c4cccc(OC)c4)n3)c(OC)n2)cc1 | 3.83* | 12.0 | 9.0% | 5.0 | 1.12 | ·
COCCn1c(C)cc(C(=O)COc2nc3ccccc3nc2C)c1C | 1.07 | 9.0 | 18.0% | 13.0 | 1.09 | +
CCOC(=O)CS(=O)(=O)c1nc(-c2ccccc2)cc(C(F)(F)F)n1 | 1.04 | 10.0 | 4.0% | 6.0 | 0.98 | i
O=C(O)c1ccc2c(c1)N(Cc1cccc(F)c1)C(=O)CS2 | 1.15 | 0.0 | 0.0% | 0.0 | 1.06 | i
CCCN1C2CCCC1CC(NC(=O)c1ccccc1F)C2 (centres undefined) | 1.02 | 16.0 | 4.0% | 7.0 | 1 | i
CCOc1ccc(-c2nc(C#N)c(N3CCCCCC3)o2)cc1 | 2.43* | 9.0 | 4.0% | 11.0 | 1 | ·
COc1nnc(-c2ccc(C(=O)N3C[C@@H]4C[C@H](C3)c3cccc(=O)n3C4)cc2)c2ccccc12 | 1.06 | 5.0 | 2.0% | 1.0 | 1.04 | i
CCc1cc(-c2n[nH]c(C)c2-c2nc3ccccc3n2C)c(O)c(CN2CCN(C)CC2)c1O | 1.14 | 5.0 | 5.0% | 10.0 | 1 | i
COc1ccc(-c2cc(=O)oc3cc(OCc4nn[nH]n4)ccc23)cc1 | 1.92 | 1.0 | 1.0% | 0.0 | 1.17 | i
COc1ccc(-c2ccc(-c3noc(C)n3)c(OC)n2)cc1 | 3.84* | 5.0 | 7.0% | 9.0 | 1.16 | ·
O=C(COC(=O)C(O)c1ccccc1)c1ccc2c(c1)OCCO2 (centres undefined) | 1.12 | 5.0 | 7.0% | 16.0 | 1.04 | i
SMILES | Fluor 339 460 | Spn MK inh | NADH coupling | Spn PMK inh | Abs 340nm | DPM-DC inhibit
CN(C)c1oc(COc2ccc(F)cc2)nc1C#N | 1.1 | 10.0 | 5.0% | 4.0 | 1.03 | i
Cc1cc2n(n1)C(c1ccco1)Nc1ccccc1-2 (centres undefined) | 1.74 | 0.0 | 7.0% | 3.0 | 1.03 | i
Cc1cc(Nc2cccc(F)c2)nc(-c2ccccc2O)n1 | 1.33 | 6.0 | 4.0% | 5.0 | 1.06 | i
COc1ccc(CNc2oc(-c3cccc4ccccc34)nc2C#N)cc1 | 3.02* | 0.0 | 1.0% | 4.0 | 1.04 | ·
CCN(CC)S(=O)(=O)c1cc(C(=O)Nc2nncs2)c(Cl)cc1Cl | 1.02 | 6.0 | 2.0% | 0.0 | 1.01 | i
CCOc1ccc(-n2nnc3c(=O)n(CC(=O)N4CCCc5ccccc54)cnc32)cc1 | 1.07 | 3.0 | 5.0% | 13.0 | 1.05 | i
Cc1c(OCc2nn[nH]n2)ccc2c(-c3ccccc3)cc(=O)oc12 | 1.41 | 0.0 | 3.0% | 9.0 | 1.13 | i
COc1ccc(OCC(=O)N2CCN(c3nnc(-c4ccccc4)c4ccccc34)CC2)cc1 | 1.13 | 1.0 | 9.0% | 26.0* | 1.06 | i
Cc1nnc(SCC(=O)Nc2ncc(Cc3ccc(F)cc3)s2)n1N | 1.22 | 32.0 | 34.0% | 44.0* | 1.1 | i
Cc1ccc(OCCCC(=O)Nc2ccc(S(=O)(=O)Nc3cc(C)on3)cc2)cc1 | 1.94 | 9.0 | 9.0% | 0.0 | 1.03 | i
COc1ccc(CN2C(=O)c3cccnc3C2Nc2cc(Cl)c(OC)cc2OC)cc1 (centres undefined) | 1.08 | 57.0* | 24.0% | 15.0 | 1.06 | i
Cc1cc(C(F)F)n2nc(C(=O)Nc3cccc(C(F)(F)F)c3)nc2n1 | 1.13 | 4.0 | 4.0% | 7.0 | 1.02 | i
COc1ccc(C(F)(F)F)cc1NC(=O)c1nc2nc(C)cc(C(F)F)n2n1 | 3.03* | 1.0 | 3.0% | 8.0 | 1 | ·
Cc1cc2n(n1)C(c1cn(-c3ccccc3)nc1C)Nc1ccccc1-2 (centres undefined) | 2.15* | 10.0 | 8.0% | 4.0 | 1.01 | i
COCCSc1ccccc1C(=O)Nc1nnc(C)s1 | 1.04 | 7.0 | 4.0% | 5.0 | 1.01 | i
Cc1cc(C)c2c(CN3CCN(CCO)CC3)cc(=O)oc2c1 | 1.09 | 12.0 | 10.0% | 18.0 | 1.02 | i
CC1CN(C(=O)c2cnn3c(C(F)F)cc(-c4ccccc4)nc23)CC(C)O1 (centres undefined) | 1.79 | 5.0 | 5.0% | 9.0 | 1.09 | i
CN1CCN(Cc2c(O)ccc3c(=O)c(Oc4ccccc4Cl)c(C(F)(F)F)oc23)CC1 | 1.16 | 15.0 | 9.0% | 13.0 | 1.09 | i
COc1ccc(C(=O)NCCCn2ccnc2)cc1 | 1.1 | 9.0 | 3.0% | 0.0 | 1.02 | i
CCOC(=O)c1c(N)sc(C(O)(C(F)(F)F)C(F)(F)F)c1-c1ccc(OC)cc1OC | 1.1 | 6.0 | 3.0% | 3.0 | 1.02 | i
CC1CCN(S(=O)(=O)c2ccc3[nH]cc(C(=O)NCCN4CCOCC4)c(=O)c3c2)CC1 | 1.81 | 0.0 | 2.0% | 12.0 | 1.01 | ·
Cc1c(/C(O)=C2/C(=O)C(=O)N(CCN3CCOCC3)C2c2ccco2)cnn1-c1ccccc1 (centres undefined) | 1.12 | 20.0 | 12.0% | 15.0 | 1.08 | i
CC(CN1CCCCC1)OC(=O)c1ccc(Cl)cc1 (centres undefined) | 1.09 | 9.0 | 3.0% | 1.0 | 1.02 | i
